PubChem BioAssay AID1159580 (chemical genetic matrix, 2015)
Values joined by “and” are separate entries in the source; they are usually repeats but may differ in a detail not shown here. Equal values may be shown once. Hit rate of the full screen: of about 5,500 compounds, about 2,000 (36%) were called active. Another 18% or so got no clear call; they are omitted. Rule as the data show it: active = normalized growth mostly below about 0.91 (no sharp cut-off); inconclusive = no clear call, values can overlap the other calls; inactive = mostly above about 0.92. This is one part of the list. Some structures have more than one record in an assay (separate samples or runs), and their calls can disagree.

Experiment: chemical genetic growth profiling, strain panel (AID 1159580);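 also: tested at 20 µM; growth read once vehicle control cultures reached saturation at 30 °C; 1 = growth at the plate median or of vehicle wells; lower values mean less growth of the strain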
Settings: growth OD

Measured: normalized growth

O=c1cc(-c2ccccc2)oc2cc(O)cc(O)c12
0.882 (inactive) and 0.838 (active): S. cerevisiae deletion strains, locus YLR357W, strain rsc2, stronger effect = lower value
0.936 (inactive) and 0.919 (active): S. cerevisiae deletion strains, locus YLL026W, stronger effect = lower value
0.912 (inactive) and 0.807 (active): S. cerevisiae deletion strains, locus YOR083W, strain WHI5, stronger effect = lower value
0.944 (inactive) and 0.828 (active): S. cerevisiae deletion strains, locus YLR221C, strain rsa3, stronger effect = lower value
0.924 (inactive) and 0.838 (active): S. cerevisiae deletion strains, locus YLR258W, strain gsy2, stronger effect = lower value
0.957 (inactive) and 0.875 (active): S. cerevisiae deletion strains, locus YOR070C, strain gyp1, stronger effect = lower value
0.934 (inactive) and 0.871 (active): S. cerevisiae deletion strains, locus YMR231W, strain pep5, stronger effect = lower value
0.97 (inactive) and 0.818 (active): S. cerevisiae deletion strains, locus YNL248C, strain rpa49, stronger effect = lower value
0.954 (inactive) and 0.871 (active): S. cerevisiae deletion strains, locus YNL209W, strain ssb2, stronger effect = lower value
0.901 (inactive) and 0.85 (active): S. cerevisiae deletion strains, locus YOR290C, strain snf2, stronger effect = lower value
0.915 (inactive) and 0.802 (active): S. cerevisiae deletion strains, locus YOR106W, strain vam3, stronger effect = lower value
active: S. cerevisiae deletion strains, locus YKL009W, strain mrt4, stronger effect = lower value 0.667 | S. cerevisiae deletion strains, locus YKL085W, strain MDH1 (second series), stronger effect = lower value 0.888 | S. cerevisiae deletion strains, locus YKL085W, strain MDH1, stronger effect = lower value 0.888 | S. cerevisiae deletion strains, locus YKR001C, strain vps1, stronger effect = lower value 0.813 | S. cerevisiae deletion strains, locus YLR113W, strain HOG1, stronger effect = lower value 0.831 | S. cerevisiae deletion strains, locus YLR262C, strain YPT6 (second series), stronger effect = lower value 0.677 and 0.514 | S. cerevisiae deletion strains, locus YLR268W, strain sec22, stronger effect = lower value 0.837 | S. cerevisiae deletion strains, locus YLR320W, strain mms22, stronger effect = lower value 0.837 and 0.73 | S. cerevisiae deletion strains, locus YLR418C, strain cdc73, stronger effect = lower value 0.761 | S. cerevisiae deletion strains, locus YML032C, strain rad52, stronger effect = lower value 0.87 | S. cerevisiae deletion strains, locus YMR058W, strain fet3, stronger effect = lower value 0.893 and 0.653 | S. cerevisiae deletion strains, locus YMR205C, strain PFK2, stronger effect = lower value 0.87 and 0.693 | S. cerevisiae deletion strains, locus YMR307W, strain GAS1, stronger effect = lower value 0.551 | S. cerevisiae deletion strains, locus YNL071W, strain lat1, stronger effect = lower value 0.891 and 0.727 | S. cerevisiae deletion strains, locus YNL233W, strain BNI4, stronger effect = lower value 0.869 | S. cerevisiae deletion strains, locus YNL271C, strain bni1, stronger effect = lower value 0.904 | S. cerevisiae deletion strains, locus YNL298W, strain CLA4, stronger effect = lower value 0.893 | S. cerevisiae deletion strains, locus YNL307C, strain MCK1, stronger effect = lower value 0.834 | S. cerevisiae deletion strains, locus YOL147C, strain pex11, stronger effect = lower value 0.929 | S. cerevisiae deletion strains, locus YOR144C, strain elg1, stronger effect = lower value 0.932 | S. cerevisiae deletion strains, locus YOR184W, strain ser1, stronger effect = lower value 0.761 | S. cerevisiae deletion strains, locus YOR270C, strain vph1, stronger effect = lower value 0.746 and 0.518 | S. cerevisiae deletion strains, locus YPL051W, strain arl3, stronger effect = lower value 0.905 and 0.701 | S. cerevisiae deletion strains, locus YPR163C, strain tif3, stronger effect = lower value 0.883
inactive: S. cerevisiae deletion strains, locus YJR075W, strain HOC1, stronger effect = lower value 0.924 | S. cerevisiae deletion strains, locus YKL068W, stronger effect = lower value 0.943 | S. cerevisiae deletion strains, locus YKL190W, strain CNB1, stronger effect = lower value 0.941 | S. cerevisiae deletion strains, locus YLL001W, strain dnm1, stronger effect = lower value 0.94 and 0.905 | S. cerevisiae deletion strains, locus YLR039C, strain RIC1, stronger effect = lower value 0.715 | S. cerevisiae deletion strains, locus YLR058C, strain SHM2, stronger effect = lower value 0.965 | S. cerevisiae deletion strains, locus YLR102C, strain apc9, stronger effect = lower value 0.947 | S. cerevisiae deletion strains, locus YLR262C, strain YPT6, stronger effect = lower value 0.684 | S. cerevisiae deletion strains, locus YLR330W, strain CHS5, stronger effect = lower value 0.972 | S. cerevisiae deletion strains, locus YLR342W, strain FKS1 (second series), stronger effect = lower value 0.862 | S. cerevisiae deletion strains, locus YLR370C, strain arc18, stronger effect = lower value 0.958 and 0.933 | S. cerevisiae deletion strains, locus YLR371W, strain rom2, stronger effect = lower value 0.951 | S. cerevisiae deletion strains, locus YLR384C, strain iki3, stronger effect = lower value 0.938 and 0.931 | S. cerevisiae deletion strains, locus YML016C, strain PPZ1, stronger effect = lower value 0.985 | S. cerevisiae deletion strains, locus YML120C, strain ndi1, stronger effect = lower value 0.944 and 0.942 | S. cerevisiae deletion strains, locus YML124C, strain tub3, stronger effect = lower value 0.952 | S. cerevisiae deletion strains, locus YMR078C, strain ctf18, stronger effect = lower value 0.928 | S. cerevisiae deletion strains, locus YMR125W, strain sto1, stronger effect = lower value 0.929 and 0.907 | S. cerevisiae deletion strains, locus YMR129W, stronger effect = lower value 0.94 | S. cerevisiae deletion strains, locus YMR223W, strain ubp8, stronger effect = lower value 0.906 | S. cerevisiae deletion strains, locus YMR263W, strain SAP30, stronger effect = lower value 0.927 | S. cerevisiae deletion strains, locus YNL067W, strain RPL9B, stronger effect = lower value 0.898 | S. cerevisiae deletion strains, locus YNL128W, strain TEP1, stronger effect = lower value 0.972 | S. cerevisiae deletion strains, locus YNL153C, strain GIM3, stronger effect = lower value 0.931 | S. cerevisiae deletion strains, locus YNL183C, strain NPR1, stronger effect = lower value 0.894 | S. cerevisiae deletion strains, locus YNL250W, strain rad50, stronger effect = lower value 0.925 | S. cerevisiae deletion strains, locus YNL322C, strain KRE1, stronger effect = lower value 0.978 | S. cerevisiae deletion strains, locus YNR049C, strain mso1, stronger effect = lower value 0.966 and 0.944 | S. cerevisiae deletion strains, locus YNR052C, strain pop2, stronger effect = lower value 0.944 | S. cerevisiae deletion strains, locus YOL006C, strain TOP1, stronger effect = lower value 0.686 | S. cerevisiae deletion strains, locus YOL012C, strain htz1 0.62 | S. cerevisiae deletion strains, locus YOR001W, strain rrp6, stronger effect = lower value 0.941 and 0.903 | S. cerevisiae deletion strains, locus YOR061W, strain CKA2, stronger effect = lower value 0.98 | S. cerevisiae deletion strains, locus YOR069W, strain VPS5, stronger effect = lower value 0.988 | S. cerevisiae deletion strains, locus YOR080W, strain dia2, stronger effect = lower value 0.97 and 0.934 | S. cerevisiae deletion strains, locus YOR136W, strain idh2, stronger effect = lower value 0.968 | S. cerevisiae deletion strains, locus YOR231W, strain MKK1, stronger effect = lower value 0.905 | S. cerevisiae deletion strains, locus YOR265W, strain rbl2, stronger effect = lower value 0.947 and 1.01 | S. cerevisiae deletion strains, locus YOR316C, strain cot1, stronger effect = lower value 0.945 | S. cerevisiae deletion strains, locus YPL055C, strain LGE1, stronger effect = lower value 0.91 | S. cerevisiae deletion strains, locus YPL106C, strain sse1, stronger effect = lower value 0.911 and 0.879 | S. cerevisiae deletion strains, locus YPL241C, strain CIN2, stronger effect = lower value 0.985 | S. cerevisiae deletion strains, locus YPL256C, strain CLN2, stronger effect = lower value 0.891 | S. cerevisiae deletion strains, locus YPR119W, strain clb2, stronger effect = lower value 0.937 | S. cerevisiae deletion strains, locus YPR141C, strain kar3, stronger effect = lower value 0.942 | S. cerevisiae deletion strains, locus YPR167C, strain met16, stronger effect = lower value 0.947 | S. cerevisiae deletion strains, strain wtn01, stronger effect = lower value 0.912 | S. cerevisiae strains, strain wild type, stronger effect = lower value 0.956
0.943 (inactive) and 0.867 (active): S. cerevisiae deletion strains, locus YLR027C, strain aat2, stronger effect = lower value
0.946 (inactive) and 0.903 (active): S. cerevisiae deletion strains, locus YLR342W, strain FKS1, stronger effect = lower value
0.94 (inactive) and 0.912 (active): S. cerevisiae deletion strains, locus YKR026C, strain gcn3, stronger effect = lower value
0.946 (inactive) and 0.915 (active): S. cerevisiae deletion strains, locus YLL041C, strain sdh2, stronger effect = lower value
0.97 (inactive) and 0.877 (active): S. cerevisiae deletion strains, locus YNL322C, strain KRE1 (second series), stronger effect = lower value
0.908 (inactive) and 0.809 (active): S. cerevisiae deletion strains, locus YKL160W, strain elf1, stronger effect = lower value
0.926 (inactive) and 0.776 (active): S. cerevisiae deletion strains, locus YPL078C, strain atp4, stronger effect = lower value
0.943 (inactive) and 0.912 (active): S. cerevisiae deletion strains, locus YKR091W, strain srl3, stronger effect = lower value
0.962 (inactive) and 0.886 (active): S. cerevisiae deletion strains, locus YPL240C, strain hsp82, stronger effect = lower value
